# Test results from PubChem BioAssay (Tox21).
# Unmarked numbers belong to inactive results. Results filed as inconclusive are left out. Entries that show only a call come without a potency. Activity calls are given as the source filed them. Unless noted, the call rests on the fitted dose curve; in most records, active means well fitted curve in the direction sought with a large enough effect in the repeat runs; inconclusive means weak or mixed curves; inactive means no such curve, though single readings can be large; an effect the other way counts as inactive or inconclusive.
# Legend:
# [1] = target: Estrogen receptor beta (Homo sapiens) (UniProt Q92731); assay: qHTS assay to identify small molecule agonists of the estrogen receptor beta (ER-beta) signaling pathway (AID 1259377; active means well fitted activation curve with a large enough effect in the signal ratio in the repeat runs, not every such curve was filed as active; the % refers to the signal ratio; further: potency means the concentration at half of the fitted maximal effect)
# Procedure, shortened: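 Measured by fluorescence intensity from a B/G FRET beta-lactamase substrate (2 h, room temperature) in ER-beta-UAS-bla HEK293T cells treated with DMSO-dissolved compounds for 16 hr at 37C and 5% CO2.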
# [2] = qHTS assay to identify small molecule agonists of the estrogen receptor beta (ER-beta) signaling pathway - cell viability counter screen (AID 1259380); further: nearly all actives have a fitted effect of over 30% in size; further: potency means the concentration at half of the fitted maximal effect
# Procedure, shortened: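 Steps: plate ER-beta-UAS-bla HEK293T cells, rest 6 hr; add compounds in DMSO; incubate 16 hr at 37C, 5% CO2; add FRET substrate 2 hr; add CellTiter-Glo, wait 30 min at room temperature; read luminescence.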
# [3] = qHTS assay to identify small molecule antagonists of the estrogen receptor beta (ER-beta) signaling pathway - cell viability counter screen (AID 1259382); further: nearly all actives have a fitted effect of over 55% in size; further: potency means the concentration at half of the fitted maximal effect
# Procedure, shortened: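 Viability is scored by CellTiter-Glo luminescence (30 min, room temperature) in ER-beta-UAS-bla HEK293T wells already read for reporter fluorescence. Compound exposure lasts 16 hr at 37C alongside 1nM 17-beta-estradiol in charcoal-stripped serum medium.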
# [4] = target: Estrogen receptor (Homo sapiens) (UniProt P03372); assay: qHTS assay to identify small molecule agonists of the estrogen receptor alpha (ER-alpha) signaling pathway in the presence of an antagonist (AID 1259383; calls by dose curve; further: nearly all actives have a fitted effect of over 15% in size; further: potency means the concentration at half of the fitted maximal effect; on activation: top concentration of the series differs between compounds)
# Procedure, shortened: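 Readout was ERE-driven luciferase luminescence in VM7Luc4E2 cells, which express full-length ER-alpha endogenously. Compounds were tested at 15 concentrations for 22hr alongside 10.0nM ICI-182,780 (final concentration).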
# [5] = qHTS assay to identify small molecule agonists or antagonists of the thyroid stimulating hormone receptor (TSHR) signaling pathway - wild type cell line counter screen (AID 1259384; calls by dose curve)
# Procedure, shortened: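 Wild-type Hek293 cells, 800/well, 18 h at 37C, then compound with Ro20-1724 for 30 min RT. cAMP by HTRF (cAMP-d2/anti-cAMP cryptate), 1 h RT, fluorescence read. 15 concentrations, triplicates.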
# [6] = target: Thyrotropin receptor (Homo sapiens) (UniProt P16473); assay: qHTS assay to identify small molecule antagonists of the thyroid stimulating hormone receptor (TSHR) signaling pathway (AID 1259385; calls by dose curve; further: nearly all actives have a fitted effect of over 20% in size; further: potency means the concentration at half of the fitted maximal effect)
# Procedure, shortened: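 TSHR-HEK293 cells (800/well) plated 18 h, then compounds with Ro20-1724 and TSH at 1.5 ng/mL final, 30 min at room temperature. cAMP quantified by HTRF (cAMP-d2/anti-cAMP-cryptate, 1 h); 15 concentrations in triplicate.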
# [7] = qHTS assay to identify small molecule agonists of the androgen receptor (AR) signaling pathway in the presence of an antagonist - cell viability counter screen (AID 1259379); further: nearly all actives have a fitted effect of over 25% in size; further: potency means the concentration at half of the fitted maximal effect
# Procedure, shortened: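 Nilutamide-containing (3.0uM final) MDA-kb2 cultures, 3,000 cells/well, were treated with compounds across 15 concentrations. After 16 hr at 37C with no CO2, cell viability was determined by CellTiter-Fluor fluorescence in the luciferase assay wells.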
# [8] = qHTS assay to identify small molecule agonists of the estrogen receptor alpha (ER-alpha) signaling pathway in the presence of an antagonist - cell viability counter screen (AID 1259386);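 further: cells exposed to compounds for 22 h at 37 °C before the viability read; nearly all actives have a fitted effect of over 30% in size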; further: potency means the concentration at half of the fitted maximal effect
# Procedure, shortened: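 In this counter screen, compound effects on VM7Luc4E2 viability were tested in the presence of the antagonist ICI-182,780 at 10.0nM final. Compounds were dosed at 15 concentrations, exposure lasted 22hr, and the CellTiter-Fluor signal was read.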
# [9] = target: Androgen receptor (Homo sapiens) (UniProt P10275); assay: qHTS assay to identify small molecule agonists of the androgen receptor (AR) signaling pathway in the presence of an antagonist (AID 1259381; calls by dose curve; further: nearly all actives have a fitted effect of over 15% in size)
# Procedure, shortened: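 Reporter-gene luminescence from MDA-kb2 cells exposed 16hr at 37C (0% CO2) to 15-point compound titrations with 3.0uM final nilutamide as AR antagonist.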
# [10] = target: Estrogen receptor beta (Homo sapiens) (UniProt Q92731); assay: qHTS assay to identify small molecule antagonists of the estrogen receptor beta (ER-beta) signaling pathway (AID 1259378; active means well fitted inhibition curve with a large enough effect in the signal ratio in the repeat runs, not every such curve was filed as active; the % refers to the signal ratio; further: potency means the concentration at half of the fitted maximal effect)
# Procedure, shortened: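 ER-beta-UAS-bla HEK293T cells in 2% charcoal-stripped FBS medium treated with compound plus 1nM final 17-beta-estradiol for 16 hr at 37C. Beta-lactamase reporter read by FRET substrate fluorescence after 2 hours at room temperature.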
# Chain of Estrogen receptor (Homo sapiens) (P03372 whole entry, looked up): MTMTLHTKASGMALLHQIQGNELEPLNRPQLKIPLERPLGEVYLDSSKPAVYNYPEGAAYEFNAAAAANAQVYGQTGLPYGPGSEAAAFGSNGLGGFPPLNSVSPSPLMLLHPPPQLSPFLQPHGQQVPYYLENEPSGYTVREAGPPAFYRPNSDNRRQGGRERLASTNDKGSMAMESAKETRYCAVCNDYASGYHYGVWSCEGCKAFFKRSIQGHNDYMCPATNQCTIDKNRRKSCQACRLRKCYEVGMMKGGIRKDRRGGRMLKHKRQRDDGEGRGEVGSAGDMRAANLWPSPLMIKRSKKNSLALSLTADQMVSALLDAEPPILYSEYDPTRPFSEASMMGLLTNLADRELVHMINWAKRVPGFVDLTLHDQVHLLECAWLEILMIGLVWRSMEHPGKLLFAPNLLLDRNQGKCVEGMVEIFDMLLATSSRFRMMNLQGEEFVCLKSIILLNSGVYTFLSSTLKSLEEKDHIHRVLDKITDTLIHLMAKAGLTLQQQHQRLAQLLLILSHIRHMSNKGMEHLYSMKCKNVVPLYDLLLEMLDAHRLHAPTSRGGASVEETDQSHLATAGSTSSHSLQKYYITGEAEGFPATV
# Chain of Androgen receptor (Homo sapiens) (P10275 whole entry, looked up): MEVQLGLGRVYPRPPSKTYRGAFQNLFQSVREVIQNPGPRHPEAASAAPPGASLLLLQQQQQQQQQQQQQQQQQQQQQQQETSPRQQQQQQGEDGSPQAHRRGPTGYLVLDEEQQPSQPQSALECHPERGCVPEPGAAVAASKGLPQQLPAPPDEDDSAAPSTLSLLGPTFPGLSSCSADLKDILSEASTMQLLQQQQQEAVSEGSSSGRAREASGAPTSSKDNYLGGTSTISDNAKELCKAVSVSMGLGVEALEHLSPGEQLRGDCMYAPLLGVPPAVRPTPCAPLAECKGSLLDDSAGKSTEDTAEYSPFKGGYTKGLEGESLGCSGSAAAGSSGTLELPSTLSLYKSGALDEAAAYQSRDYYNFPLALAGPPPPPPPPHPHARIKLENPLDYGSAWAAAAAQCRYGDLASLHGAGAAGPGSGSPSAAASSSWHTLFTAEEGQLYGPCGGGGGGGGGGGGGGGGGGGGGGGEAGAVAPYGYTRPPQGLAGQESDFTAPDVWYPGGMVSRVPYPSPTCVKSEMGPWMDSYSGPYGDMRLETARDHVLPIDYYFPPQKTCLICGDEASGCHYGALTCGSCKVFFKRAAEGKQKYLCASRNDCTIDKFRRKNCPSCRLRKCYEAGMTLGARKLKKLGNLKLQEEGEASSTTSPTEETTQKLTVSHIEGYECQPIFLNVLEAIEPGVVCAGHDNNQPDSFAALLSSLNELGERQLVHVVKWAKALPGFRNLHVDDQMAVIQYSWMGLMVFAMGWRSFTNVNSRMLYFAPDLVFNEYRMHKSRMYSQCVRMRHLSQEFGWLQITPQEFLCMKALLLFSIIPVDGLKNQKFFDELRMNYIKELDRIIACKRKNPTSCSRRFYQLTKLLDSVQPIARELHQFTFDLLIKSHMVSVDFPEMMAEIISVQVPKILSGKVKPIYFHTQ
# Chain of Estrogen receptor beta (Homo sapiens) (Q92731 whole entry, looked up): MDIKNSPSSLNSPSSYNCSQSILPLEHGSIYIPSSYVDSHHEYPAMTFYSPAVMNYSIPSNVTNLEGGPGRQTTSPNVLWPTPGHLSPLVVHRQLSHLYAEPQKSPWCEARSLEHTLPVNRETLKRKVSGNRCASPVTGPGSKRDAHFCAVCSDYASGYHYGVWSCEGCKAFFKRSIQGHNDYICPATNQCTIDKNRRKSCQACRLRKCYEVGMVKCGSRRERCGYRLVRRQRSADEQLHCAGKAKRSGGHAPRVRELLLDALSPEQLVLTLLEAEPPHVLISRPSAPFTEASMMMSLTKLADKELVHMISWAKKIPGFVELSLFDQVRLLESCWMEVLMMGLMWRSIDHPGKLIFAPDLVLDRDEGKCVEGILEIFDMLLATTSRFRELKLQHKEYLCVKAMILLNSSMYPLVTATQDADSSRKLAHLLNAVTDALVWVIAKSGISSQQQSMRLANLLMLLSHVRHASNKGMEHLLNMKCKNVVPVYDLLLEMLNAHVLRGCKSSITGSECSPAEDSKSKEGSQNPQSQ
# Chain of Thyrotropin receptor (Homo sapiens) (P16473 whole entry, looked up): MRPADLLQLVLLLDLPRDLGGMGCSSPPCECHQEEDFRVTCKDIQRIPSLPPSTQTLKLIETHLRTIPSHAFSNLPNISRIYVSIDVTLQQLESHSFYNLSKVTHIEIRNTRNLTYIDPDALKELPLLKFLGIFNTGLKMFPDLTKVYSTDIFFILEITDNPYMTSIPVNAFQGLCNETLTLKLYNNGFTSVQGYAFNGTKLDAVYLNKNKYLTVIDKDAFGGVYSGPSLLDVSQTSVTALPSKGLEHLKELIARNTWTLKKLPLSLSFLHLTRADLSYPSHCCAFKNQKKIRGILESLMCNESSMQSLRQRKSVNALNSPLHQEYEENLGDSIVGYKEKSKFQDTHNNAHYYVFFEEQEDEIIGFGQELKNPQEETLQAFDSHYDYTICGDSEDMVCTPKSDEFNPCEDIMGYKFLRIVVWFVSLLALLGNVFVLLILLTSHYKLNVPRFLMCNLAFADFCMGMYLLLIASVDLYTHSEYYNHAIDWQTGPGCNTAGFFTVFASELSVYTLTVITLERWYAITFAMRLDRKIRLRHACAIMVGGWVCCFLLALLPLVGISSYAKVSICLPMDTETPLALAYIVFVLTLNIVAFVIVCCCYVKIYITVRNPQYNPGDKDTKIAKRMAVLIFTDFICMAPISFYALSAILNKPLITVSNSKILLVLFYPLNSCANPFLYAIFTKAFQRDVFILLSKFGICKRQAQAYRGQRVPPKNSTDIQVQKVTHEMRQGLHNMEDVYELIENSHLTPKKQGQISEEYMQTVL
compound,measurement,setting,value
CC(C)=CCN1CC[C@@]2(C)c3cc(O)ccc3C[C@@H]1[C@@H]2C,Potency,[1],inactive
same,Potency,[2],inactive
same,Potency,[3],inactive
same,Potency,[4],inactive
same,Potency,[5],inactive
same,Potency,[6],inactive
CC[C@]1(O)CC[C@H]2[C@@H]3CCC4=CCCC[C@@H]4[C@H]3CC[C@@]21C,Potency,[1],0.0067 µM (active)
same,Potency,[7],inactive
same,Potency,[3],inactive
same,Potency,[4],0.0019 µM (active)
same,Potency,[6],inactive
same,Potency,[8],inactive
Cc1ccc([N+](=O)[O-])[c]2c1[O][Hg]2,Potency,[1],inactive
same,Potency,[7],13.3 µM (active)
same,Potency,[2],4.22 µM (active)
same,Potency,[9],inactive
same,Potency,[3],5.31 µM (active)
same,Potency,[4],inactive
same,Potency,[5],inactive
same,Potency,[6],21.1 µM (active)
same,Potency,[8],29.8 µM (active)
Cc1cccc(Cc2cnc[nH]2)c1C,Potency,[1],inactive
same,Potency,[7],inactive
same,Potency,[3],inactive
same,Potency,[4],inactive
same,Potency,[5],inactive
same,Potency,[6],inactive
same,Potency,[8],inactive
O=C(N[C@H]1N=C(c2ccccc2F)c2cccc3c2N(CC3)C1=O)c1cc2ccccc2[nH]1,Potency,[1],inactive
same,Potency,[10],inactive
same,Potency,[7],inactive
same,Potency,[3],inactive
same,Potency,[6],inactive
same,Potency,[8],inactive
CCC[CH2][Sn]([CH2]CCC)([CH2]CCC)[O][Sn]([CH2]CCC)([CH2]CCC)[CH2]CCC,activation,[1],-9.06% [at 8.39 µM]
same,Potency,[7],0.475 µM (active)
same,activation,[9],-10.6% [at 8.39 µM]
same,Potency,[3],1.19 µM (active)
same,activation,[4],-15.3% [at 8.39 µM]
same,"activity change, negative = inhibition",[6],0.334% [at 8.39 µM]
same,Potency,[8],0.475 µM (active)
Cc1ccc(C)c2ccccc12,Potency,[10],inactive
same,Potency,[7],inactive
same,Potency,[2],inactive
same,Potency,[9],inactive
same,Potency,[3],inactive
same,Potency,[8],inactive
CSC1=N[C@@](C)(c2ccccc2)C(=O)N1Nc1ccccc1,Potency,[1],inactive
same,Potency,[10],27.3 µM (active)
same,Potency,[7],30.6 µM (active)
same,Potency,[3],inactive
same,Potency,[8],54.5 µM (active)
CCC(C)c1cccc(C(C)CC)c1O (configuration not stated),Potency,[1],inactive
same,Potency,[7],inactive
same,Potency,[2],inactive
same,Potency,[3],inactive
same,Potency,[4],inactive
same,Potency,[5],inactive
same,Potency,[6],inactive
same,Potency,[8],inactive
CCN(CC)Cc1nccn1-c1ccc([N+](=O)[O-])cc1C(=O)c1ccccc1Cl,Potency,[1],inactive
same,Potency,[7],inactive
same,Potency,[2],inactive
same,Potency,[3],inactive
same,Potency,[5],inactive
same,Potency,[6],inactive
same,Potency,[8],inactive
C=CCOC(=O)c1ccccc1N,Potency,[1],inactive
same,Potency,[7],inactive
same,Potency,[9],inactive
same,Potency,[3],inactive
same,Potency,[4],inactive
same,Potency,[5],inactive
same,Potency,[6],inactive
same,Potency,[8],inactive
CC(C)N(C(=O)SC/C(Cl)=C/Cl)C(C)C,Potency,[1],inactive
same,Potency,[7],inactive
same,Potency,[2],inactive
same,Potency,[3],inactive
same,Potency,[4],inactive
same,Potency,[5],inactive
same,Potency,[6],inactive
same,Potency,[8],inactive
Brc1ccc(Oc2ccc(Br)cc2Br)c(Br)c1,Potency,[1],inactive
same,Potency,[7],inactive
same,Potency,[3],inactive
same,Potency,[4],inactive
same,Potency,[5],inactive
same,Potency,[6],61.2 µM (active)
same,Potency,[8],inactive
Clc1ccc(C(Cl)(Cl)Cl)cc1Cl,Potency,[1],inactive
same,Potency,[10],inactive
same,Potency,[2],inactive
same,Potency,[3],inactive
same,Potency,[4],inactive
same,Potency,[8],inactive
COC(=O)/C=C(\C)OP(=O)(OC)OC,Potency,[1],inactive
same,Potency,[7],inactive
same,Potency,[2],inactive
same,Potency,[3],inactive
same,Potency,[4],inactive
same,Potency,[8],inactive
CC(C)(C)c1ccc(OP(=O)(Oc2ccccc2)Oc2ccccc2)cc1,Potency,[1],inactive
same,Potency,[7],inactive
same,Potency,[4],inactive
same,Potency,[8],inactive
S=C=NCCc1ccccc1,Potency,[1],inactive
same,Potency,[10],30.7 µM (active)
same,Potency,[9],inactive
same,Potency,[3],inactive
same,Potency,[5],inactive
same,Potency,[6],inactive
same,Potency,[8],inactive
COP(=O)(OC)Oc1ccc([N+](=O)[O-])cc1,Potency,[1],inactive
same,Potency,[10],inactive
same,Potency,[3],inactive
same,Potency,[4],inactive
same,Potency,[5],inactive
same,Potency,[6],inactive
N#Cc1c2ccccc2cc2ccccc12,Potency,[1],21.6 µM (active)
same,Potency,[9],inactive
same,Potency,[3],inactive
same,Potency,[4],inactive
same,Potency,[5],inactive
same,Potency,[6],inactive
same,Potency,[8],inactive
CCN(CC)CCc1c[nH]c2ccccc12,Potency,[1],inactive
same,Potency,[7],inactive
same,Potency,[2],inactive
same,Potency,[3],inactive
same,Potency,[4],inactive
same,Potency,[6],inactive
O=[N+]([O-])c1cccc2cccc([N+](=O)[O-])c12,Potency,[1],inactive
same,Potency,[7],inactive
same,Potency,[2],inactive
same,Potency,[3],inactive
same,Potency,[8],inactive
O=[N+]([O-])C(Br)Br,Potency,[1],inactive
same,Potency,[2],inactive
same,Potency,[9],inactive
same,Potency,[3],inactive
same,Potency,[5],inactive
same,Potency,[8],inactive
CN,Potency,[10],inactive
same,Potency,[7],inactive
same,Potency,[2],inactive
same,Potency,[3],inactive
same,Potency,[5],inactive
same,Potency,[6],inactive
same,Potency,[8],inactive
BrCC(Br)(Br)Br,Potency,[1],inactive
same,Potency,[10],inactive
same,Potency,[2],inactive
same,Potency,[9],inactive
same,Potency,[3],inactive
same,Potency,[4],inactive
same,Potency,[8],inactive
COP(=S)(OC)Oc1ccc([N+](=O)[O-])c(C)c1,Potency,[1],inactive
same,Potency,[7],inactive
same,Potency,[3],inactive
same,Potency,[4],inactive
same,Potency,[6],inactive
same,Potency,[8],inactive
FC(F)C(F)(F)OCC(Cn1cncn1)c1ccc(Cl)cc1Cl (configuration not stated),Potency,[1],inactive
same,Potency,[2],60.8 µM (active)
same,Potency,[5],inactive
CC(C)[C@@H](Nc1ccc(C(F)(F)F)cc1Cl)C(=O)OC(C#N)c1cccc(Oc2ccccc2)c1 (some centres not stated),Potency,[1],inactive
same,Potency,[7],inactive
same,Potency,[2],inactive
same,Potency,[3],inactive
same,Potency,[4],inactive
same,Potency,[8],inactive
CCc1cccc(C)c1N(C(=O)CCl)[C@@H](C)COC,Potency,[1],inactive
same,Potency,[7],inactive
same,Potency,[3],inactive
same,Potency,[5],inactive
same,Potency,[6],inactive
same,Potency,[8],inactive
N#CSCc1ccccc1,Potency,[10],inactive
same,Potency,[7],inactive
same,Potency,[2],inactive
same,Potency,[3],inactive
same,Potency,[4],inactive
same,Potency,[5],inactive
same,Potency,[6],inactive
same,Potency,[8],inactive
COc1nc(C)nc(NC(=O)NS(=O)(=O)c2ccccc2Cl)n1,Potency,[10],inactive
same,Potency,[7],inactive
same,Potency,[2],inactive
same,Potency,[3],inactive
same,Potency,[4],inactive
same,Potency,[5],inactive
same,Potency,[6],inactive
same,Potency,[8],inactive
CSC(=O)c1c(C(F)F)nc(C(F)(F)F)c(C(=O)SC)c1CC(C)C,Potency,[1],inactive
same,Potency,[7],inactive
same,Potency,[3],inactive
same,Potency,[4],inactive
same,Potency,[6],inactive
same,Potency,[8],inactive
CCOP(=S)(NC(C)C)Oc1ccccc1C(=O)OC(C)C (configuration not stated),Potency,[1],inactive
same,Potency,[4],inactive
same,Potency,[5],inactive
same,Potency,[8],inactive
Cc1c([N+](=O)[O-])cc2c(c1[N+](=O)[O-])C(C)(C)CC2(C)C,Potency,[1],inactive
same,Potency,[7],inactive
same,Potency,[2],inactive
same,Potency,[3],inactive
same,Potency,[4],inactive
same,Potency,[5],inactive
same,Potency,[6],inactive
same,Potency,[8],inactive
